# Results published in PubChem BioAssay AID1645872 (National Center for Advancing Translational Sciences (NCATS), 2021).
# Records with an inconclusive call do not appear. The source made the active and inactive calls. The call rests on the fitted dose curve; in most records, active means well fitted inhibition curve with a large enough effect; inconclusive means small, poorly fitted or top-dose-only effect; inactive means flat fitted curve, though single readings scatter.
# Biological target: Papain (Carica papaya) (UniProt P00784)
# Assay: Confirmatory qHTS assay for inhibitors of the protease papain
# Details: papain Z-FR-AMC cleavage, fluorescence
# Excerpt: Principal Investigator: Sam Michael National Center for Advancing Translational Sciences, National Institutes of Health, Rockville, MD Current high-throughput screening (HTS) assay validation is often a manual process, though this can be enhanced by design-of-experiment approaches. An artificial intelligence-driven (AI/ML) assay optimization was developed as part of the NCATS A Specialized Platform for Innovative Research Exploration (ASPIRE) Initiative to accelerate preclinical drug discovery. We describe the development of an autonomous Cloud-based computational driven assay optimization system using the Kebotix adaptive optimization algorithm. […]
# PROTOCOL TABLE SEQUENCE No. (e.g., 1, 2, 3, etc.); PARAMETER (e.g., Cells, Incubation, Reagent, etc.); VALUE and DESCRIPTION. 1; Reagent; 3 uL; 4/3x Enzyme solution (working concentration of 5 nM) or 3 uL buffer 2; Compounds; 17 nL; library compounds and controls (working concentration of 169 nM - […]) 3; Time; 15 min; room temperature incubation 4; Reagent; 1 uL; 4x 2 uM Z-FR-AMC substrate 5; Centrifugation; 1000 rpm; 15 sec centrigure 6; Detection; Fluorescence Read 1; ViewLux plate reader 7; Time; 10 min; room temperature incubation 8; Detection; Fluorescence Read 2; ViewLux plate reader NOTES (numbers refer to Sequence numbers above; values are from representative experiments) 1; Dispense 3 uL of [4/3x] […]
# Papain (Carica papaya), sequence (P00784 whole entry, looked up): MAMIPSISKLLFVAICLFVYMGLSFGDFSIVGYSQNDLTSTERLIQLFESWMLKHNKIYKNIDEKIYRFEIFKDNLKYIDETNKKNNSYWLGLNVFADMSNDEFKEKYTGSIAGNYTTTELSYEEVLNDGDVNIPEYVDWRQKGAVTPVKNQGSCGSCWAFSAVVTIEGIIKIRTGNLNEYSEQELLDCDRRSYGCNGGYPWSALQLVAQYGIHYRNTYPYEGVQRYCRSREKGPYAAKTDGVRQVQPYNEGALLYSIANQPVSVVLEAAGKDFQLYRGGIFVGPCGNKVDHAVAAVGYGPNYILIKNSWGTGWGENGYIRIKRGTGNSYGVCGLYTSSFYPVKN
smiles,measurement,value
Cc1ccc(S(=O)(=O)N[C@@H](CCCCN)C(=O)CCl)cc1,Potency,647 nM (active)
